Screening results (PubChem)
Sampled rows, rich in hits. Any-hit rate of the full collection: about 9.2%.
NPC1 promoter act – qHTS Assay for NPC1 Promoter Activators. Huh7 NPC1 promoter luciferase reporter, 24 h. Potency, µM (series often up to 9.22 µM), without a hit: at the highest dose activation, most hits filed as activators. hit rate 2.4% among 320,000; further: % of control where 0% means no effect; nearly all actives have a fitted effect of over 60% in size
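Huh7 cells stably carrying NPC1 promoter–luciferase, plated in Opti-MEM with 10% FBS for 2 h, were exposed to compound in DMSO for 24 h at 37 °C; luciferase reagent was added for 10 min and luminescence read.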
Rab9 prom act – qHTS Assay for Rab9 Promoter Activators; Potency, µM (titrated, usually from 9.22 µM), for the others: at the highest dose activation, negative = inhibition, most hits filed as activators; hit rate 2.8% among 320,000; Huh7 Rab9 promoter-luciferase reporter, luminescence, 24 h; AID 485297, 2010; further: % of control where 0% means no effect; nearly all actives have a fitted effect of over 60% in size
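Huh7 cells stably carrying Rab9 promoter–luciferase reporter, plated 1500 cells/well, compound added after 2 h and incubated 24 h at 37 °C; luciferase luminescence then read after 10 min with detection reagent.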
FLuc counter – qHTS profiling assay for firefly luciferase inhibitor/activator using purifed enzyme and Km concentrations of substrates (counterscreen for miR-21 project). purified FLuc, Km substrates, luminescence inhibition. Luciferin 4-monooxygenase (Photinus pyralis), P08659. Potency, µM (doses to about 57.5 µM), inactives show at the highest dose activity change, negative = inhibition, hits mostly inhibitors. hit rate 6.9% among 360,000;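 further: plate controls were vehicle for no effect and reference inhibitor for full effect; nearly all actives have a fitted effect of over 55% in size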
Target sequence (P08659 whole entry, looked up): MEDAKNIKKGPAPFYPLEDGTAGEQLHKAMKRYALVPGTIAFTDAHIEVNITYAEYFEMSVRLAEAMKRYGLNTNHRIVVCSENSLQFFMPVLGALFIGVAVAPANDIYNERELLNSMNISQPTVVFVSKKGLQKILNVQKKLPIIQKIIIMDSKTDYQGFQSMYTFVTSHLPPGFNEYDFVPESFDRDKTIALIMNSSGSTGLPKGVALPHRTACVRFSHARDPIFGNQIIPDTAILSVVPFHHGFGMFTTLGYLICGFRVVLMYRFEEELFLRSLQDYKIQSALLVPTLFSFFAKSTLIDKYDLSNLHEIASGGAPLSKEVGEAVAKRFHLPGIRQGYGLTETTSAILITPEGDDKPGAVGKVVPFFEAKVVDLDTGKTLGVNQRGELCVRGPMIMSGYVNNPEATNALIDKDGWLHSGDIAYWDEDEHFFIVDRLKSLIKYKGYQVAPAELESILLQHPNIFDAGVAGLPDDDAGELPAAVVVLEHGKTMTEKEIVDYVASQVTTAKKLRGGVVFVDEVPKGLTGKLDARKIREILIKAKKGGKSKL
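Purified P. pyralis luciferase, 10 nM final, with Km-level 10 uM D-luciferin and 10 uM ATP in 50 mM Tris acetate pH 7.5, 10 mM Mg acetate, 0.01% Tween-20, 0.05% BSA; 6-point qHTS titration about 60 µM downward; luminescence read.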
ELG1 DNA repair – qHTS screen for small molecules that inhibit ELG1-dependent DNA repair in human embryonic kidney (HEK293T) cells expressing luciferase-tagged ELG1. HEK293T ELG1-luciferase reporter, luminescence, 16 h; DNA damage induced by 5-fluorouridine. Potency, µM (series often up to 46.1 µM), for inactives: at the top dose activity change, negative = inhibition, actives largely listed as inhibitors. hit rate 2.3% among 330,000; further: on the % scale 0 is the no-effect control and ±100 the full control effect; nearly all actives have a fitted effect of over 55% in size
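Luminescence from the luciferase reporter, measured 30 min after ONE-Glo reagent at room temperature, was the read-out. Beforehand, 2,000 cells per well were exposed for 16 hr at 37 °C to 5-fluorouridine together with compound or vehicle.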
ELG1 genotoxic – qHTS screen for small molecules that induce genotoxicity in human embryonic kidney (HEK293T) cells expressing luciferase-tagged ELG1. HEK293T ELG1-luciferase reporter, luminescence, 16 h. hit rate 1.3% among 330,000. AID 504466, 2011. Potency, µM (series often up to 46 µM), without a hit: at the highest dose activity change, positive = activation, usual class: activators; further: % of control where 0% means no effect; nearly all actives have a fitted effect of over 60% in size
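HEK293T cells expressing luciferase-tagged ELG1 were treated with compound or DMSO for 16 hr at 37°C. Luciferase activity was then read after 30 min with ONE-Glo at room temperature; rising signal flags genetic stress.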
SMN2 splice up – qHTS Assay for Enhancers of SMN2 Splice Variant Expression; HEK293 SMN2-luciferase splicing reporter, luminescence, 30-36 h; Potency, µM (series often up to 46.1 µM), without a hit: at the highest dose activity change, positive = activation, actives largely listed as activators; hit rate 2.8% among 210,000; further: % of control where 0% means no effect; nearly all actives have a fitted effect of over 55% in size
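HEK293 cells carry an SMN2 […]–luciferase reporter in which exon 7 inclusion puts luciferase in frame. Cells were plated 10-12 h before compound addition, then incubated 30-36 h at 37C. ONE-Glo luminescence was read; sodium butyrate at 4.5 mM final served as control.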
Starred values were filed as active, the others as inactive; u = inconclusive; x = not tested or not shown; [ ] = another dose, or the depositor's remark. The call rests on the fitted dose curve; in most records, active means well fitted curve in the direction sought with a large enough effect; inconclusive means small, poorly fitted or top-dose-only effect, or another doubt; inactive means no such curve, though single readings can be large; an effect the other way counts as inactive or inconclusive. Potency means the concentration at half of the fitted maximal effect.

SMILES	NPC1 promoter act	Rab9 prom act	FLuc counter	ELG1 DNA repair	ELG1 genotoxic	SMN2 splice up
O=C(COc1nsnc1N1CCOCC1)Nc1ccc(Br)cc1	-0.6%	2.4%	-2.0%	14.7%	-3.4%	x
Cc1ccc(C(=O)CNc2ccccc2C)cc1	16.8%	24.2%	6.01µM*	u	u	-2.6%
CCC1=C2CC[C@H]3C(=O)NC(=O)[C@H]3[C@H]2[C@@]2(C)C(=NCCOC)OC(=O)N2C1=O	x	x	x	x	x	-11.1%
Cc1cccc(-n2ncc3c(Nc4c(C)n(C)n(-c5ccccc5)c4=O)ncnc32)c1	1.0%	6.7%	-7.7%	-4.1%	-1.9%	2.6%
COc1ccc(NC(=O)c2cn(-c3ccccc3)nc2-c2cc3ccccc3o2)cc1	10.1%	15.2%	8.49µM*	u	-6.5%	-4.9%
O=C(NC1CCc2ccccc21)C1CCN(S(=O)(=O)c2ccc(Cl)cc2)CC1 (stereo not given)	-0.7%	1.5%	11.8%	-12.7%	-2.9%	-11.8%
Cc1ccc(C(=O)CNc2ccc(C)cc2C)cc1	-2.0%	1.7%	13.5µM*	u	3.4%	x
COc1ccc2c(c1OC)C(=O)OC2Nc1nc(-c2cc3cc(Br)ccc3oc2=O)cs1 (stereo not given)	2µM*	1.41µM*	21.3µM*	u	u	x
COc1ccc(C(=O)O/N=C(\C)c2cnccn2)cc1	-0.1%	-1.1%	10.7µM*	10.9%	2.0%	7.4%
COc1ncc2nc(-c3cccc(C#N)c3)c(=O)n(CCC#N)c2n1	x	x	x	x	x	-2.1%
C[C@H](CO)N1C[C@H](C)[C@@H](CN(C)C(=O)Nc2ccc3c(c2)OCO3)Oc2ccc(NS(=O)(=O)c3ccccc3)cc2C1=O	x	x	x	0.9%	-1.8%	x
FC(F)(F)c1ccc(NC(=S)NC2CCCCC2)cc1	8.2%	22.6%	u	-1.7%	-13.1%	15.8µM*
COc1ccccc1NC=C1C(=O)OC(C)(C)OC1=O	-4.3%	9.0%	10.7µM*	u	-0.4%	8.8%
COc1ccc(S(=O)(=O)c2cnc3ccc(OC)cc3c2N2CCC3(CC2)OCCO3)cc1	0.0%	-5.9%	0.0%	23.1µM*	-4.3%	-16.7%
COc1ccc(Br)cc1/C=N/NC(=O)c1nc(-c2ccccc2)n2c1CCCCC2	-3.2%	-0.5%	1.9%	20.6µM*	-1.7%	13.7%
Nc1c(-c2ccccc2)c(CSc2nc3ccccc3[nH]2)nn1-c1cccc(C(=O)O)c1	-2.0%	1.9%	u	-14.3%	-2.7%	10.4%
O=C(COc1ccc2ccccc2c1Br)Nc1cccnc1	u	3.5%	4.78µM*	u	17.8%	x
c1ccc(-c2ncc(-c3ccn[nH]3)s2)cc1	1.41µM*	0.562µM*	3.38µM*	u	u	2.82µM*
O=C(COc1ccccc1Cl)N1CCc2ccccc2C1	15.4%	27.9%	u	u	6.9%	x
COc1ccc2nc(NC(=O)c3ccc([N+](=O)[O-])o3)sc2c1	u	2.82µM*	2.13µM*	u	20.9%	x
Cc1cccc(-c2nc(C(N)=O)c3c(n2)n(-c2ccc4c(c2)OCO4)c(=O)n3C)c1	x	x	0.0%	x	x	-2.8%
Cc1cc(NC(=O)OC2CCCCC2)ccc1[N+](=O)[O-]	2.82µM*	2.82µM*	7.57µM*	u	21.7%	x
CC(Oc1ccccc1)C(=O)NC1=NCCS1 (stereo not given)	u	3.16µM*	15.1µM*	u	u	14.1µM*
CCOc1nc(NCc2ccco2)nc(Nc2ccccc2F)n1	28.7%	29.9%	-16.9%	u	u	7.08µM*
CCOc1ccc(NC(=O)CCc2c(C)nc3cc(-c4ccc(Cl)cc4)nn3c2C)cc1	x	x	6.75µM*	x	x	-16.9%
SMILES	NPC1 promoter act	Rab9 prom act	FLuc counter	ELG1 DNA repair	ELG1 genotoxic	SMN2 splice up
COc1cc(OC)cc(-c2c(-c3ccc(F)cc3)c3cc(-c4ccc(SC)cc4)ccc3n2C)c1	x	x	x	u	0.6%	x
CCOC(=O)c1ccc(NC(=S)Nc2ccccn2)cc1	u	25.5%	-19.0%	u	14.6µM*	12.2%
CCOc1ccc2noc3c2c1C(=O)c1ccccc1-3	7.7%	-1.7%	-9.0%	u	-0.4%	15.0%
COC(=O)c1ccc(C2OCC(C)(C)CO2)cc1	u	u	26.9µM*	u	18.7%	u
CCOC(=O)C1=C(O)/C(=C\c2cc(C)n(-c3ccc(F)cc3)c2C)N=C1C	0.3%	-1.2%	u	-1.4%	16.3%	-19.0%
Cn1c(=O)cc(OCC(=O)NC2CCCCC2)c2ccccc21	-5.2%	-1.7%	3.1%	u	5.3%	10.8%
COCCNC(=O)CSc1nc2ccccc2c(=O)n1CCC(=O)N1CCN(c2ccccc2)CC1	-2.3%	-2.8%	2.2%	-10.1%	-3.2%	0.7%
CCOC(=O)c1cc2c(C)n(-c3ccc(OCC)cc3)c(C)c2cc(C(=O)OCC)c1=O	0.1%	0.1%	-13.2%	12.9%	1.2%	5.8%
COc1ccc(N2CCN(C(=O)c3ccc(-c4nc5ccccc5s4)o3)CC2)cc1	2.4%	17.8%	9.53µM*	-0.8%	1.8%	x
CS(=O)(=O)Nc1cccc(C2=NN(C(=O)c3cccc([N+](=O)[O-])c3)C(c3cccs3)C2)c1 (stereo not given)	0.3%	-1.3%	1.5%	13µM*	-3.4%	x
Cc1cc(OCC(=O)Nc2cccc(S(=O)(=O)N3CCCC3)c2)ccc1Cl	0.9%	-10.2%	u	u	-6.1%	x
COc1cc(/C=N/Nc2nc(C)nc3c2cnn3-c2ccccc2)ccc1O	-18.1%	-21.4%	u	16.4µM*	-7.4%	-6.1%
CN(C)/C=C/C(=O)c1ccccc1	-0.4%	-1.5%	-4.1%	18.0%	0.3%	x
O=C(O)C1CCN(C(=O)COc2ccc3c(c2)oc(=O)c2ccccc23)CC1	1.5%	-1.5%	u	12.0%	5.1%	x
CCOC(=O)C1CCCN(C(=O)c2ccc3c(c2)N(Cc2ccccc2)C(=O)c2ccccc2S3(=O)=O)C1 (stereo not given)	x	x	0.6%	x	x	u
CCOC(=O)c1[nH]c(C)c(C(=O)NCCC2=CCCCC2)c1C	26.7%	u	-4.7%	u	u	5.6%
COc1ccccc1N1CCN(C(=O)c2ccc(-c3ccc(Cl)cc3)o2)CC1	-42.4%	-40.2%	u	u	-1.9%	x
CCOC(=O)CC(Nc1nc(N2CCOCC2)nc(N2CCOCC2)n1)c1ccccc1Cl (stereo not given)	-6.5%	-6.3%	1.2%	9.2µM*	-3.5%	-21.7%
COc1ccc(OC)c(Cc2nnc(CCC(=O)N3CCCCC3c3nccs3)o2)c1 (stereo not given)	u	3.55µM*	23.9µM*	u	u	x
C=C(C)Cn1c(SCC(=O)c2ccccc2)nc2sc3c(c2c1=O)CCCC3	x	x	-1.3%	x	x	5.62µM*
COc1ccc(C(=O)/C=C/c2ccc3c(c2)OCCO3)cc1	4.8%	u	1.69µM*	u	19.1%	x
